Results on five compounds are retold here after PubChem BioAssay (EPA / NIEHS).

Read-out in assay [1]: Interferon-gamma inducible Protein 10 (IP10), CXCL10 (gene 3627)
Kind of assay: BSK_hDFCGF_IP10: BioMAP Diversity Plus: hDFCGF Assay for Interferon-gamma inducible Protein 10 (IP10) Biomarker Activity (AID 2283053). Conditions: primary human foreskin fibroblasts; actives raise or lower the signal. The method in brief: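 Primary foreskin fibroblasts, human; 24 h compound exposure; IP-10 by ELISA; bidirectional fit vs DMSO.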

Read-out in assay [2]: Urokinase-type plasminogen activator receptor (uPAR), PLAUR (gene 5329)
Kind of assay: BSK_CASM3C_uPAR: BioMAP Diversity Plus: CASM3C Assay for Urokinase-type plasminogen activator receptor (uPAR) Biomarker Activity (AID 2283054).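 Note: cell-surface uPAR protein level quantified by ELISA.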 Conditions: primary human coronary artery smooth muscle cells; actives raise or lower the signal.

Read-out in assay [3]: Vascular cell adhesion molecule 1 (VCAM1), VCAM1 (gene 7412)
Put plainly: BSK_CASM3C_VCAM1: BioMAP Diversity Plus: CASM3C Assay for Vascular cell adhesion molecule 1 (VCAM1) Biomarker Activity (AID 2283055).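 Note: VCAM-1 protein level quantified by ELISA on the cells.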 Conditions: primary human coronary artery smooth muscle cells; actives raise or lower the signal.

Read-out in assay [4]: Epidermal growth factor receptor (EGFR), EGFR (gene 1956)
Put plainly: BSK_hDFCGF_EGFR: BioMAP Diversity Plus: hDFCGF Assay for Epidermal growth factor receptor (EGFR) Biomarker Activity (AID 2283057). The conditions noted are these: primary human foreskin fibroblasts; actives raise or lower the signal. The method in brief:
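hDFCGF system, primary human foreskin fibroblasts; compound 24 h; EGFR measured by ELISA; DMSO = negative control/baseline; bidirectional fitting.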

Read-out in assay [5]: Interleukin-8 (IL8), CXCL8 (gene 3576)
Kind of assay: BSK_hDFCGF_IL8: BioMAP Diversity Plus: hDFCGF Assay for Interleukin-8 (IL8) Biomarker Activity (AID 2283058). Conditions: primary human foreskin fibroblasts; actives raise or lower the signal. In short, it runs like this:
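Primary human foreskin fibroblasts (hDFCGF system) dosed with chemical; IL-8 measured by ELISA 24 hours later. Bidirectional curve fitting relative to DMSO baseline; cytotoxicity tracked in parallel cultures by SRB total protein staining.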

The nature of assay [6]: BSK_hDFCGF_Proliferation: Cell Proliferation Assessment in the BioMAP Diversity Plus: hDFCGF Assay (AID 2283059).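 Note: curves fitted for both rise and fall of signal versus DMSO baseline.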 Conditions: primary human foreskin fibroblasts. In short, it runs like this: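 Primary human foreskin fibroblasts, sub-confluent; […]; 10% TCA fix, 0.1% SRB stain, A560 total protein. Gain/loss fitted bidirectionally vs DMSO control.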
Read-out in assay [7]: Macrophage colony-stimulating factor (MCSF), CSF1 (gene 1435)
Put plainly: BSK_hDFCGF_MCSF: BioMAP Diversity Plus: hDFCGF Assay for Macrophage colony-stimulating factor (MCSF) Biomarker Activity (AID 2283060). Conditions: primary human foreskin fibroblasts; actives raise or lower the signal. The method in brief: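 Human foreskin fibroblast primary cultures; M-CSF measured by ELISA 24 hours after chemical dosing. Bidirectional fitting relative to DMSO, with overt cytotoxicity tracked by parallel SRB total-protein staining (0.1% SRB, 10% TCA fixation, 560 nm).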

Assay [8] is described as follows: BSK_hDFCGF_SRB: Viability Assessment in the BioMAP Diversity Plus: hDFCGF Assay (AID 2283061).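 Note: cells exposed to compound for 24 h before the read.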 The conditions noted are these: primary human foreskin fibroblasts. The method in brief:
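Human foreskin fibroblasts in 96-well plates were treated 24 h. Total protein was measured by 0.1% SRB staining after 10% TCA fixation, read at 560 nm. Data were fitted bidirectionally against DMSO.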

Read-out in assay [9]: TIMP metallopeptidase inhibitor 1 (TIMP1), TIMP1 (gene 7076)
Put plainly: BSK_hDFCGF_TIMP1: BioMAP Diversity Plus: hDFCGF Assay for TIMP metallopeptidase inhibitor 1 (TIMP1) Biomarker Activity (AID 2283062). Conditions: primary human foreskin fibroblasts; actives raise or lower the signal. The method in brief:
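Human foreskin fibroblast primary cultures dosed for 24 h; secreted/surface TIMP-1 quantified by ELISA. Bidirectional curve fitting against DMSO baseline; cytotoxicity tracked in parallel cultures by SRB total-protein staining.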

Read-out in assay [10]: Monokine induced gamma interferon (MIG), CXCL9 (gene 4283)
Put plainly: BSK_hDFCGF_MIG: BioMAP Diversity Plus: hDFCGF Assay for Monokine induced gamma interferon (MIG) Biomarker Activity (AID 2283063). Conditions: primary human foreskin fibroblasts; actives raise or lower the signal. The method in brief: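 MIG/CXCL9 measured by ELISA 24 h after dosing primary human skin fibroblasts. Activity fitted in both directions against DMSO controls. Cytotoxicity was checked in parallel cultures by SRB staining read at 560 nm.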

Read-out in assay [11]: Matrix Metallopeptidase 1 (MMP1), MMP1 (gene 4312)
Kind of assay: BSK_hDFCGF_MMP1: BioMAP Diversity Plus: hDFCGF Assay for Matrix Metallopeptidase 1 (MMP1) Biomarker Activity (AID 2283064). The conditions noted are these: primary human foreskin fibroblasts; actives raise or lower the signal. In short, it runs like this:
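Primary human foreskin fibroblasts in the hDFCGF system were dosed with test chemical, and MMP1 was measured by ELISA 24 h later. Values come from bidirectional curve fitting against the DMSO baseline.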

Read-out in assay [12]: Vascular cell adhesion molecule 1 (VCAM1), VCAM1 (gene 7412)
Put plainly: BSK_hDFCGF_VCAM1: BioMAP Diversity Plus: hDFCGF Assay for Vascular cell adhesion molecule 1 (VCAM1) Biomarker Activity (AID 2283065). The conditions noted are these: primary human foreskin fibroblasts; actives raise or lower the signal. In short, it runs like this: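 Human foreskin fibroblast primary cells dosed with chemical, VCAM-1 measured by ELISA at 24 h. Bidirectional curve fitting relative to DMSO as negative control/baseline.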

Read-out in assay [13]: Plasminogen activator inhibitor-1 (PAI1), SERPINE1 (gene 5054)
Put plainly: BSK_hDFCGF_PAI1: BioMAP Diversity Plus: hDFCGF Assay for Plasminogen activator inhibitor-1 (PAI1) Biomarker Activity (AID 2283066). Conditions: primary human foreskin fibroblasts; actives raise or lower the signal. The method in brief:
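Primary dermal fibroblasts (human foreskin), hDFCGF system; compound 24 h; PAI-1 by ELISA; bidirectional fit vs DMSO control.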

Read-out in assay [14]: Intercellular Adhesion Molecule 1 (ICAM1), ICAM1 (gene 3383)
Put plainly: BSK_KF3CT_ICAM1: BioMAP Diversity Plus: KF3CT Assay for Intercellular Adhesion Molecule 1 (ICAM1) Biomarker Activity (AID 2283067). Conditions: primary human keratinocytes with fibroblasts; actives raise or lower the signal. The method in brief:
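Human keratinocyte–foreskin fibroblast co-culture was treated for 24 h. Cell-surface ICAM-1 was quantified by ELISA, fitted bidirectionally relative to DMSO. Cytotoxicity was checked in parallel cultures by SRB total-protein staining.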

Assay [15] in a line: BSK_KF3CT_SRB: Viability Assessment in the BioMAP Diversity Plus: KF3CT Assay (AID 2283069).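 Note: total protein by sulforhodamine B staining as a cytotoxicity measure; read 24 h after compound addition.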 The conditions noted are these: primary human keratinocytes with fibroblasts. In short, it runs like this: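 Human primary keratinocyte plus foreskin fibroblast co-culture exposed to chemicals for 24 h. Total protein measured by 0.1% sulforhodamine B staining after 10% TCA fixation, read at 560 nm; bidirectional fitting versus DMSO baseline.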

Read-out in assay [16]: Interleukin-1 alpha (IL1a), IL1A (gene 3552)
Put plainly: BSK_KF3CT_IL1a: BioMAP Diversity Plus: KF3CT Assay for Interleukin-1 alpha (IL1a) Biomarker Activity (AID 2283070). The conditions noted are these: primary human keratinocytes with fibroblasts; actives raise or lower the signal. In short, it runs like this:
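Human keratinocyte plus foreskin fibroblast primary co-culture, sampled 24 h after chemical dosing. IL-1a measured by ELISA; responses fitted bidirectionally against DMSO baseline (negative control), so gain or loss of signal both count.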

Read-out in assay [17]: TIMP metallopeptidase inhibitor 2 (TIMP2), TIMP2 (gene 7077)
Put plainly: BSK_KF3CT_TIMP2: BioMAP Diversity Plus: KF3CT Assay for TIMP metallopeptidase inhibitor 2 (TIMP2) Biomarker Activity (AID 2283071). Conditions: primary human keratinocytes with fibroblasts; actives raise or lower the signal. The method in brief:
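Cells: human keratinocytes co-cultured with foreskin fibroblasts. Treat with chemical, 24 h. Measure TIMP-2 by ELISA; fit curves bidirectionally vs DMSO baseline.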

Read-out in assay [18]: Transforming growth factor beta 1 (TGFb1), TGFB1 (gene 7040)
Put plainly: BSK_KF3CT_TGFb1: BioMAP Diversity Plus: KF3CT Assay for Transforming growth factor beta 1 (TGFb1) Biomarker Activity (AID 2283072). The conditions noted are these: primary human keratinocytes with fibroblasts; actives raise or lower the signal. In short, it runs like this: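 Primary human skin cells (keratinocytes, foreskin fibroblasts) were co-cultured, exposed to test chemical and sampled at 24 h. TGF-b1 levels were measured by ELISA and fitted bidirectionally relative to DMSO.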

Read-out in assay [19]: Interferon-gamma inducible Protein 10 (IP10), CXCL10 (gene 3627)
Kind of assay: BSK_KF3CT_IP10: BioMAP Diversity Plus: KF3CT Assay for Interferon-gamma inducible Protein 10 (IP10) Biomarker Activity (AID 2283068). The conditions noted are these: primary human keratinocytes with fibroblasts; actives raise or lower the signal. The method in brief:
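In a primary skin co-culture of keratinocytes and fibroblasts, IP-10 is quantified by ELISA at 24 h after dosing. SRB staining of parallel wells monitors overt toxicity. Curves are fitted both directions against DMSO.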

Active and inactive are the calls of the source. Rule for the calls: active = hit-call score of the fitted dose curve at least 0.9, where 1 is the maximum; inactive = score below 0.9.

With `CCCCCCCCOC(=O)CCCCCCCCC(=O)OCCCCCCCC`, the result in assay [1], in assay [2], in assay [3], in assay [4], in assay [5] and in assay [6] was inactive. In addition, the outcome in assay [7], in assay [8], in assay [9], in assay [10], in assay [11] and in assay [12] was inactive. The result in [13], in assay [14], in assay [15], in [16], in assay [17] and in [18] was inactive.

On to `CCc1ccc(CCOc2ccc(CC3SC(=O)NC3=O)cc2)nc1` (stereo unspecified), for which the outcome in [1], in assay [2], in assay [3], in assay [4], in assay [5] and in assay [6] was inactive. For the same compound, the result in assay [7], in assay [8], in assay [10], in assay [11], in assay [12] and in assay [13] was inactive. Moreover, the outcome in assay [14], in assay [19], in assay [15], in assay [16], in assay [17] and in assay [18] was inactive.

As for `COc1ccc([N+](=O)[O-])cc1N`, the result in assay [1], in [2], in [3], in [4], in assay [5] and in assay [6] was inactive. Further, the result in [7], in assay [8], in assay [9], in assay [10], in assay [11] and in [12] was inactive. Besides, the outcome in [13], in assay [14], in assay [15], in assay [16], in assay [17] and in [18] was inactive.

As for `CCCOC(=O)c1ccc(O)cc1`, the outcome in [1], in [2], in [3], in [4], in assay [5] and in assay [6] was inactive. In addition, the outcome in assay [7], in assay [8], in [9], in [10], in assay [11] and in assay [12] was inactive. In addition, the result in [13], in assay [14], in [15], in [16], in assay [17] and in [18] was inactive.

`CCC(C)(C)C1CCC(O)CC1` (stereo unspecified): the outcome in assay [1], in assay [2], in assay [3], in assay [4], in [5] and in assay [6] was inactive. In addition, the outcome in [7], in [8], in assay [9], in [10], in assay [11] and in assay [12] was inactive. Besides, the result in assay [13], in assay [14], in assay [15], in assay [16], in assay [17] and in assay [18] was inactive. For the same compound, the AC50 in assay [19] is 32.8 µM (active).
